# Results taken from PubChem BioAssay (NCI).
# This is part of a sample that, as a whole, favours compounds with a hit. Of some 83,000 tested, about 20% had one in any assay.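 Each cell line was grown in a 96-well plate and treated with one concentration of compound for 48 hours. Values below 10 were considered active.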 Values without a mark were called inactive. The source made the active and inactive calls.
# Tests used:
# Experiment in all cases: NCI-60 one-dose screen, 48 h (100 = growth as untreated, 0 = no growth, -100 = all killed)
# Details in all cases: 10 µM unless noted
# HCT-15 colon = system: HCT-15 colon
# HT29 colon = system: HT29 colon
# SNB-75 CNS = system: SNB-75 CNS
# SNB-19 CNS = system: SNB-19 CNS
# U251 CNS = system: U251 CNS
# SK-MEL-5 melanoma = system: SK-MEL-5 melanoma
# UACC-62 melanoma = system: UACC-62 melanoma
# LOX IMVI melanoma = system: LOX IMVI melanoma
# SK-MEL-28 melanoma = system: SK-MEL-28 melanoma
# SK-MEL-2 melanoma = system: SK-MEL-2 melanoma
# SN12C renal = system: SN12C renal
# UO-31 renal = system: UO-31 renal
# TK-10 renal = system: TK-10 renal
# ACHN renal = system: ACHN renal
# CAKI-1 renal = system: CAKI-1 renal
# A498 renal = system: A498 renal
# CCRF-CEM leukemia = system: CCRF-CEM leukemia
# MOLT-4 leukemia = system: MOLT-4 leukemia
# PC-3 prostate = system: PC-3 prostate
# EKVX NSCLC = system: EKVX NSCLC
SMILES,growth (HCT-15 colon),growth (HT29 colon),growth (SNB-75 CNS),growth (SNB-19 CNS),growth (U251 CNS),growth (SK-MEL-5 melanoma),growth (UACC-62 melanoma),growth (LOX IMVI melanoma),growth (SK-MEL-28 melanoma),growth (SK-MEL-2 melanoma),growth (SN12C renal),growth (UO-31 renal),growth (TK-10 renal),growth (ACHN renal),growth (CAKI-1 renal),growth (A498 renal),growth (CCRF-CEM leukemia),growth (MOLT-4 leukemia),growth (PC-3 prostate),growth (EKVX NSCLC)
O=C1CCC(N2C(=O)c3cccc(NCCCCCC(=O)N4CCN(c5ccc6nc7c(nc6c5C(F)(F)F)C(=O)c5ncccc5C7=O)CC4)c3C2=O)C(=O)N1 (stereo unspecified),-69.5% (active),-18.7% (active),-75.8% (active),-72.3% (active),-90.4% (active),-95.3% (active),-72.7% (active),-85.1% (active),-84.8% (active),-74.6% (active),-79.6% (active),-94.5% (active),-9.44% (active),-70.8% (active),-78.8% (active),-80.7% (active),-23.1% (active),-25.6% (active),,
Cc1ccc(C(=O)Nc2cc(-c3ccncc3)cc(C(F)(F)F)c2)cc1C#Cc1cnc2cccnn12,40.5%,26.9%,93.7%,92.9%,,34.4%,14.4%,11.1%,16.2%,37.9%,34.8%,31.4%,63.7%,46.6%,40.8%,48.9%,30%,31.3%,75.1%,64.3%
Clc1ccc(-c2nc3c4c(-c5ccccc5)c(-c5ccccc5)n(Cc5ccccc5)c4ncn3n2)cc1,13.6%,-2% (active),-23.1% (active),,15.1%,-94.6% (active),11.7%,11.9%,36.2%,-10.4% (active),0.356% (active),1.71% (active),24.1%,-4.9% (active),-20.1% (active),-17.4% (active),-2.09% (active),-5.99% (active),-1.48% (active),2.2% (active)
Fc1ccc(F)c(CNc2nc(SCCN3CCOCC3)nc3c2cnn3CC(Cl)c2ccc(Br)cc2)c1 (stereo unspecified),-17.6% (active),-49.7% (active),56.3%,,26.7%,-12.9% (active),-1.48% (active),-7.7% (active),32.3%,5.82% (active),28.9%,9.3% (active),44.8%,10.6%,26.7%,64.8%,11.1%,-22.6% (active),25.2%,
CC1=C(C(=O)Nc2ccccc2)C(c2cccc3ccccc23)n2c(nc3ccccc32)N1 (stereo unspecified),64.6%,40.5%,-63% (active),20.2%,,82.6%,66.8%,53.5%,70%,99.7%,18.5%,59%,81%,27.6%,5.8% (active),102%,65.4%,67.5%,,67.4%
Cc1cccc(C)c1Nc1nnc(-c2c[nH]c3ccccc23)o1,97.6%,104%,88%,,95.6%,94.1%,83.2%,83.9%,105%,99.5%,87.8%,65.3%,148%,93.9%,82.7%,134%,106%,91.1%,76.3%,74.6%
CC(C)(C)C(=O)C1CC(C#N)=C2C=Cc3c(ccc4ccccc34)N21 (stereo unspecified),88.3%,90.4%,-5.13% (active),,75.2%,91.1%,91.1%,95.5%,106%,92.4%,92.4%,90.5%,92.6%,85.2%,86.7%,,91.4%,81.6%,80%,79.7%
COc1ccc2[nH]c(O)c(N=NC(=O)c3ccc4nc(-c5ccc(Cl)cc5)[nH]c4c3)c2c1,105%,86.1%,93.8%,,-30.5% (active),96.2%,69.8%,24.6%,37.2%,109%,70.7%,95.6%,111%,104%,93.6%,166%,25.7%,15.7%,58.9%,
COc1cc(CNC(=O)C[C@H](C)CCC=C(C)C)ccc1OCc1cn(-c2ccc(Cl)c(Cl)c2)nn1,29.4%,78.3%,47.2%,,48.2%,71.9%,69.3%,50.6%,89.3%,93.7%,38.2%,60.8%,90.7%,71.5%,64%,79.9%,84.5%,68.7%,65.9%,77.2%
